Assay results published in PubChem BioAssay (EPA / NIEHS).
Activity calls are given as the source filed them. How the source made its calls: active means hit-call score of the fitted dose curve at least 0.9, where 1 is the maximum; inactive means score below 0.9.

Key:
[1] = ATG_GRE_CIS: Attagene CIS-FACTORIAL HepG2 Assay for human Glucocorticoid Response Elements (GRE) (AID 2282947); conditions: HepG2 GRE cis-reporter, Attagene multiplex mRNA; actives raise or lower the signal
Procedure, shortened: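 HepG2, transient cis-reporter transfection, 24 h. Reporter mRNA: RT-PCR then CE, fluorescence. Fit both directions vs DMSO.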

[2] = ATG_ISRE_CIS: Attagene CIS-FACTORIAL HepG2 Assay for human Interferon Regulatory Factor 1 (IRF1) binding to an Interferon-Stimulated Response Element (ISRE) (AID 2282948); conditions: HepG2 ISRE cis-reporter (Attagene), mRNA transcription readout; actives raise or lower the signal
Procedure, shortened: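 Endogenous transcription factor activity read as reporter transcript abundance via RT-PCR and capillary electrophoresis. HepG2 cells transiently transfected, 24 h chemical exposure. Gain or loss fitted against DMSO baseline.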

[3] = ATG_M_06_CIS: Attagene CIS-FACTORIAL HepG2 Assay for M06 Transcription Factor (Internal Marker) (AID 2282950); conditions: HepG2 Attagene CIS-FACTORIAL M06 internal marker reporter; actives raise or lower the signal
Procedure, shortened: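 One of many multiplexed endpoints: HepG2 reporter mRNA after 24 h dosing, detected by RT-PCR and capillary electrophoresis fluorescence; gain or loss of signal analysed against DMSO.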

[4] = molecular target: Hypoxia-inducible factor 1-alpha (Homo sapiens) (UniProt Q16665); assay: ATG_HIF1a_CIS: Attagene CIS-FACTORIAL HepG2 Assay for human Hypoxia Inducible Factor 1 (HIF1A) (AID 2282951); conditions: HepG2 Attagene cis-factorial HIF1a reporter transcription; actives raise or lower the signal
Sequence of Hypoxia-inducible factor 1-alpha (Homo sapiens) (Q16665 whole entry, looked up, the tested form may be a part): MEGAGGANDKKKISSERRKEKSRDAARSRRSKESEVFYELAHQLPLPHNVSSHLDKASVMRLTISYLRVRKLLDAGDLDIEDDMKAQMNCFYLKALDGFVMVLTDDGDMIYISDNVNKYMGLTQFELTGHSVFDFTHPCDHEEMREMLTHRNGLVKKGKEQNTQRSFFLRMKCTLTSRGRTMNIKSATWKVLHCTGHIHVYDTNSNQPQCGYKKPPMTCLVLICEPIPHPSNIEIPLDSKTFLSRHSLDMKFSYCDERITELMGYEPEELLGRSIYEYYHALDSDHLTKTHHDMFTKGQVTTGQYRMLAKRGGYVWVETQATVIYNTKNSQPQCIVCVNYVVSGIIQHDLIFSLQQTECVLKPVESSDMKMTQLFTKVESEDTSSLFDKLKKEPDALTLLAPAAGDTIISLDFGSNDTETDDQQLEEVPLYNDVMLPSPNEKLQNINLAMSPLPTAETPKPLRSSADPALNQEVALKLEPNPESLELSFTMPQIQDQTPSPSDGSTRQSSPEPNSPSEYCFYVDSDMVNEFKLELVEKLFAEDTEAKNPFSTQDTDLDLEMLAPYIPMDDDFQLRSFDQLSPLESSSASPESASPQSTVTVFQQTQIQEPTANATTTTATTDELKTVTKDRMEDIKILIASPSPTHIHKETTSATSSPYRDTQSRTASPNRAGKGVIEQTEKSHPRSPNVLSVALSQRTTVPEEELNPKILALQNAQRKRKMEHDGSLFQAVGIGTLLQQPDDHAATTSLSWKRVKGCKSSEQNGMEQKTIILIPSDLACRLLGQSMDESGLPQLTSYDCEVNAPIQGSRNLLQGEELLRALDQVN
Procedure, shortened: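 Transient MRTU transfection of human HepG2 liver cells, 24 h compound treatment, then total RNA isolation, oligo(dT) reverse transcription, PCR amplification, fluorescent labelling and capillary electrophoresis of reporter fragments. Gain or loss relative to DMSO.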

[5] = molecular target: Hepatocyte nuclear factor 6 (Homo sapiens) (UniProt Q9UBC0); assay: ATG_HNF6_CIS: Attagene CIS-FACTORIAL HepG2 Assay for human Hepatocyte Nuclear Factor 6 (HNF6) (AID 2282952); conditions: HepG2 Attagene cis-factorial HNF6 reporter transcription; actives raise or lower the signal
Sequence of Hepatocyte nuclear factor 6 (Homo sapiens) (Q9UBC0 whole entry, looked up): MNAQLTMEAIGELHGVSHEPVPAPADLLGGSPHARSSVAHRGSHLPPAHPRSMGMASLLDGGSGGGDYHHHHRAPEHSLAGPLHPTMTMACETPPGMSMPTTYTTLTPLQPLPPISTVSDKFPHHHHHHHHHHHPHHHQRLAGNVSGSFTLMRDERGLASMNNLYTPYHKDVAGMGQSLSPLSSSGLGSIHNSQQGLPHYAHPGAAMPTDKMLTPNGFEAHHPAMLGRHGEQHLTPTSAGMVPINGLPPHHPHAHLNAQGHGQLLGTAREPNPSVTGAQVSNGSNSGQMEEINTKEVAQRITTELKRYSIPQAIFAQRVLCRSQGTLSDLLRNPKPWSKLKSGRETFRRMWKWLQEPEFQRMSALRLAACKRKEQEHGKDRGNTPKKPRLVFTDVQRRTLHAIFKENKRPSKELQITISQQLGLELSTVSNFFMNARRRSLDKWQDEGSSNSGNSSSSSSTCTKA
Procedure, shortened: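 Activity values derive from bidirectional fitting against DMSO of reporter mRNA levels, measured by capillary electrophoresis of labelled RT-PCR products from HepG2 cells exposed 24 h.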

[6] = molecular target: Heat shock factor protein 1 (Homo sapiens) (UniProt Q00613); assay: ATG_HSE_CIS: Attagene CIS-FACTORIAL HepG2 Assay for human Heat Shock Transcription Factor 1 (HSE) (AID 2282953); conditions: HepG2 HSE cis-reporter, Attagene RNA transcription; actives raise or lower the signal
Sequence of Heat shock factor protein 1 (Homo sapiens) (Q00613 whole entry, looked up): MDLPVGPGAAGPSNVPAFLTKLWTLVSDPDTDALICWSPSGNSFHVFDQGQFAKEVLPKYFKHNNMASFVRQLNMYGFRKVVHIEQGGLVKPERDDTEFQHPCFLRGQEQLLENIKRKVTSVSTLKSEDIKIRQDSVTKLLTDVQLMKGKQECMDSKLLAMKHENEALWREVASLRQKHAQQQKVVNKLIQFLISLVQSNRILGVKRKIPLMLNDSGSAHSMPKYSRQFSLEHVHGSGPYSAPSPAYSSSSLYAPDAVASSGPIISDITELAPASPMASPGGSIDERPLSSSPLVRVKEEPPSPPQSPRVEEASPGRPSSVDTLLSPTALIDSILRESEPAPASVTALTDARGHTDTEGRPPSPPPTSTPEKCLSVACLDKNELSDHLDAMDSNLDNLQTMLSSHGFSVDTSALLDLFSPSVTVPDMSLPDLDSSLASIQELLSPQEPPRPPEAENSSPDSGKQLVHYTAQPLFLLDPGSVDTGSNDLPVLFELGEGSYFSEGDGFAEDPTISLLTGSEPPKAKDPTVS
Procedure, shortened: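 Using HepG2 with transfected cis-driven reporter constructs, compound effects on endogenous factor activity are scored as reporter mRNA change at 24 h. Detection: RT-PCR, HpaI digestion, capillary electrophoresis; bidirectional fitting to DMSO.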

[7] = ATG_MRE_CIS: Attagene CIS-FACTORIAL HepG2 Assay for human Metal Responsive Element (MRE) (AID 2282954); conditions: HepG2 MRE cis-reporter transcription, Attagene multiplex; actives raise or lower the signal
Procedure, shortened: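 Readout: capillary electrophoresis of 6-FAM-labelled, HpaI-digested RT-PCR reporter products. System: HepG2 cells carrying transient multiplexed cis reporters, dosed 24 h. Analysis: bidirectional fit, DMSO baseline.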

[8] = ATG_PBREM_CIS: Attagene CIS-FACTORIAL HepG2 Assay for human Phenobarbital-responsive Enhancer Module (PBREM) (AID 2282955); conditions: HepG2 PBREM cis-reporter, Attagene multiplexed transcription; actives raise or lower the signal
Procedure, shortened: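 Endogenous transcription factors in human liver HepG2 cells drive a PBREM cis-element reporter, whose transcript level after 24 h treatment is quantified by RT-PCR with capillary electrophoresis; activity fitted in both directions against DMSO.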

[9] = ATG_M_32_CIS: Attagene CIS-FACTORIAL HepG2 Assay for M32 Transcription Factor (Internal Marker) (AID 2282949); conditions: HepG2 Attagene cis-factorial M32 reporter, mRNA; actives raise or lower the signal;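 further: background control marker of the multiplexed CIS panel rather than a real target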
Procedure, shortened: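 Transient MRTU transfection of HepG2; 24 h compound treatment; TriZol RNA, oligo(dT) RT, reporter PCR, 6-FAM primer extension, HpaI cut, CE. Gain/loss of signal vs DMSO.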

Measured: outcome

COCCOC(=O)c1ccccc1C(=O)OCCOC
inactive: [1] | [2] | [3] | [4] | [5] | [6] | [7] | [8]

CC(O)C1CCCCC1 (configuration not stated)
inactive: [1] | [2] | [9] | [3] | [4] | [5] | [7] | [8]

CC(C)=CCCC(C)CC(=O)O (configuration not stated)
inactive: [1] | [2] | [9] | [3] | [4] | [5] | [6] | [8]

CC(C)OCCO
inactive: [1] | [2] | [9] | [3] | [4] | [5] | [6] | [8]
